# Target: PLA2G4F
# Assay: pooled miR-30 sensor sort-seq; sequence = guide strand
# Details: shRNA
# Further: reference of the scale not given here.
row,Sequence,sensor-assay potency score (higher = more potent)
1,TTGTTCAGGACGTTGTATCGAC,0.0752
2,TGAACTCGCACCACTCTGCAAA,-0.822
3,TAGTACTGTAGCCGCTCCGTGG,-1.01
4,TTGTTCTTGATAGCAGTGCATC,-1.66
5,TATATTTGCATGATGTGGCCAC,0.329
6,TTGCACATAGCAGTCGGCTTTG,-0.794
7,TTCTTGATAGCAGTGCATCCAG,-0.546
8,TTGCAGGTAACAGATCCGGGGT,-0.679
9,TCGTCTGTGATATTCACACTGC,-0.569
10,TTTGTCGCTCCACACCTGGGGC,-1.27
11,TAGAGTGTGGAGATGCACCAGG,-0.214
12,TTGGCCACTATCCTAGTCTGGG,-0.525

# Target: PLA2R1
# Assay: as above
# Details: shRNA
row,Sequence,sensor-assay potency score (higher = more potent)
1,TATCACAACCTACTTCTGCAGA,-0.52
2,TAAAAGATTAGAACCTTCCTTT,0.786
3,TTTTTCACTATGAAATACCTTG,-0.37
4,TAGTATCACAACCTACTTCTGC,-0.635
5,TTTCTGAGCACAACTCTGGGTG,-0.349
6,TTTTCTTCTAAATATACTGTAC,-0.623
7,TAATGCACTGTTATCAGCCTGA,0.301

# Source: the OligoGym collection
